# Data taken from the supplement of paper PMC10849652.
# Of roughly 8,800 targets only a part is listed; those with a hit were picked by preference. About 0.5% of all pairs of compound and target were hits. Values without a mark were called inactive.
# Assays:
# Assay in all cases: log2 fold change, soluble protein after heating vs DMSO (PISA); higher = thermal stabilisation; K562 lysate, 10 uM; active = over 0.2 and 3.5 SD of the protein, either way, in both replicates (recomputed)
# alvocidib = compound: CN1CC[C@H](c2c(O)cc(O)c3c(=O)cc(-c4ccccc4Cl)oc23)[C@H](O)C1 [alvocidib]
# How it was run: (§1)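 Pellets of K562 cells were dounce-homogenised in PBS pH 7.4 with 1 mM MgCl2, and the crude extract was held at 1 mg/mL protein for a 30 min treatment with 10 μM compound. Aliquots were heated for 3 min over 48°C-58°C and pooled before NP-40 was added to 0.5% at 4°C. The supernatant from 21,000xg for 90 min was quantified by TMTpro 16plex LC-MS/MS with channel sums equalised. Values are reported from duplicates as log-two fold change in thermal stability relative to solvent controls.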
# Tubastatin A = compound: CN1CCc2c(c3ccccc3n2Cc2ccc(C(=O)NO)cc2)C1 [Tubastatin A]
# How it was run: as §1
# [1] = compound: CNC(=O)C1=CC=CC=C1NC2=NC(=NC=C2Cl)NC3=C(C=C(C=C3)N4CCOCC4)OC
# How it was run: as §1
# defactinib = compound: CNC(=O)c1ccc(Nc2ncc(C(F)(F)F)c(NCc3nccnc3N(C)S(C)(=O)=O)n2)cc1 [defactinib]
# How it was run: as §1
# [2] = compound: CNc1nc(-c2ccc3c(N)n[nH]c3c2)cc(N2C[C@@H](C(=O)NC3CCCCC3)CC[C@H]2C)n1
# How it was run: as §1
# encorafenib = compound: COC(=O)N[C@@H](C)CNc1nccc(-c2cn(C(C)C)nc2-c2cc(Cl)cc(NS(C)(=O)=O)c2F)n1 [encorafenib]
# How it was run: as §1
# [3] = compound: COC(=O)[C@H](CCSC)NC(=O)C1=C(C=C(C=C1)NC[C@H](CS)N)C2=CC=CC=C2
# How it was run: as §1
# alisertib = compound: COc1cc(Nc2ncc3c(n2)-c2ccc(Cl)cc2C(c2c(F)cccc2OC)=NC3)ccc1C(=O)O [alisertib]
# How it was run: as §1
# [4] = compound: COc1cc2nc(-c3cc(F)ccc3O)nc(N[C@@H]3CNC[C@H]3C(C)(C)O)c2cc1OC
# How it was run: as §1
# gefitinib = compound: COc1cc2ncnc(Nc3ccc(F)c(Cl)c3)c2cc1OCCCN1CCOCC1 [gefitinib]
# How it was run: as §1
# lapatinib = compound: CS(=O)(=O)CCNCc1ccc(-c2ccc3ncnc(Nc4ccc(OCc5cccc(F)c5)c(Cl)c4)c3c2)o1 [lapatinib]
# How it was run: as §1
# pictilisib = compound: CS(=O)(=O)N1CCN(Cc2cc3nc(-c4cccc5[nH]ncc45)nc(N4CCOCC4)c3s2)CC1 [pictilisib]
# How it was run: as §1
# crizotinib = compound: C[C@@H](Oc1cc(-c2cnn(C3CCNCC3)c2)cnc1N)c1c(Cl)ccc(F)c1Cl [crizotinib]
# How it was run: as §1
# [5] = compound: C[C@H](C1=CC=C(C=C1)C(=O)NC2=C3C=CNC3=NC=C2)N
# How it was run: as §1
# duvelisib = compound: C[C@H](Nc1ncnc2nc[nH]c12)c1cc2cccc(Cl)c2c(=O)n1-c1ccccc1 [duvelisib]
# How it was run: as §1
# gandotinib = compound: Cc1cc(Nc2cc(CN3CCOCC3)c3nc(C)c(Cc4ccc(Cl)cc4F)n3n2)n[nH]1 [gandotinib]
# How it was run: as §1
# tozasertib = compound: Cc1cc(Nc2cc(N3CCN(C)CC3)nc(Sc3ccc(NC(=O)C4CC4)cc3)n2)n[nH]1 [tozasertib]
# How it was run: as §1
# doramapimod = compound: Cc1ccc(-n2nc(C(C)(C)C)cc2NC(=O)Nc2ccc(OCCN3CCOCC3)c3ccccc23)cc1 [doramapimod]
# How it was run: as §1
# bafetinib = compound: Cc1ccc(NC(=O)c2ccc(CN3CC[C@H](N(C)C)C3)c(C(F)(F)F)c2)cc1Nc1nccc(-c2cncnc2)n1 [bafetinib]
# How it was run: as §1
# [6] = compound: Cc1cccc(CC(=O)N2CCc3c2ccc(-c2cn(C)c4ncnc(N)c24)c3F)n1
# How it was run: as §1
# Chain of UniProt Q9ULI4 (Q9ULI4 whole entry, looked up): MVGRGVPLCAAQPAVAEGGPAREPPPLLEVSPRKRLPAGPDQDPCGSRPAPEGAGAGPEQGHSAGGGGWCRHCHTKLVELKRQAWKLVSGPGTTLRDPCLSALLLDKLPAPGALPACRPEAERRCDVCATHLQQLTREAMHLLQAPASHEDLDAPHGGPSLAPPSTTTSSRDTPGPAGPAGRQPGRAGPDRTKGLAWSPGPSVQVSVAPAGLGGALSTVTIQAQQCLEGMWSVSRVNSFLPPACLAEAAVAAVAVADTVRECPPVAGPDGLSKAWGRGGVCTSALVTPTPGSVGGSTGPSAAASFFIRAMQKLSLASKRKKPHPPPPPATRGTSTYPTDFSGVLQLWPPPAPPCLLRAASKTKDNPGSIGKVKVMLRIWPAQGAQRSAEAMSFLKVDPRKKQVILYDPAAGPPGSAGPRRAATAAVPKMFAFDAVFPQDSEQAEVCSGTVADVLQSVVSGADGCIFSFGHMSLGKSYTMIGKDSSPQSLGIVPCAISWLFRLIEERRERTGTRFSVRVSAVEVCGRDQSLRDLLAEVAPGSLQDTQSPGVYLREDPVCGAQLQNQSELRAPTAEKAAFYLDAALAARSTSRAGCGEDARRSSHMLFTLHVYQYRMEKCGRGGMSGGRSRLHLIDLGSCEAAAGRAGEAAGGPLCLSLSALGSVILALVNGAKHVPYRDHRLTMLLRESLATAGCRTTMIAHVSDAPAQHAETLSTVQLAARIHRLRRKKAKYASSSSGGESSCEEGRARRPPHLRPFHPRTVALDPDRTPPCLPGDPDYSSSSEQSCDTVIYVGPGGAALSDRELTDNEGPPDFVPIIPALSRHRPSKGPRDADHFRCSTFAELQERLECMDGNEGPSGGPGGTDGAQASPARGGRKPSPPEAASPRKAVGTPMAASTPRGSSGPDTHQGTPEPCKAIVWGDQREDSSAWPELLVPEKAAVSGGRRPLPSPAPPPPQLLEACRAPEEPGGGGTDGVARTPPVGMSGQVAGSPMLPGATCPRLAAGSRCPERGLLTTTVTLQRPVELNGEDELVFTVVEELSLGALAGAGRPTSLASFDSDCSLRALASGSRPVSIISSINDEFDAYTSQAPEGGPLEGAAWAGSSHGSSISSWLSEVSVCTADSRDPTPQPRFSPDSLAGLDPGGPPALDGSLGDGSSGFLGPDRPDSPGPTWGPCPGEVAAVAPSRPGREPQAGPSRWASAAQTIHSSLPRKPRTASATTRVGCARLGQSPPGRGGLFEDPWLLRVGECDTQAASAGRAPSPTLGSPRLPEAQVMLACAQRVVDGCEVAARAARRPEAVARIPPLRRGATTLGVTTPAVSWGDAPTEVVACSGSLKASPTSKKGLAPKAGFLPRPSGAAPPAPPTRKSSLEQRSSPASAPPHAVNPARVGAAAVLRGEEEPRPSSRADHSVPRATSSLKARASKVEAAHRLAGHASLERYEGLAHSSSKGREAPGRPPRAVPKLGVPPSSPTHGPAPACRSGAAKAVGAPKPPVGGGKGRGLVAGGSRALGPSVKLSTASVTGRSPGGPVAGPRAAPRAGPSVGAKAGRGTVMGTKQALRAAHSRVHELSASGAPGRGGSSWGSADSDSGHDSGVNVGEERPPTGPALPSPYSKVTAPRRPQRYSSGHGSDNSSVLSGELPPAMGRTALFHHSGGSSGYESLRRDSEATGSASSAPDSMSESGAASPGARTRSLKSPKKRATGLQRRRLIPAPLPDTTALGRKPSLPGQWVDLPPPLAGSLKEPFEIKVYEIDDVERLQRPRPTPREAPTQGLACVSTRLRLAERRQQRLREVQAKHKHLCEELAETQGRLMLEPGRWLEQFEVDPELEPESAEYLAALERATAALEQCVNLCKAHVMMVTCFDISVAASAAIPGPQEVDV
# Chain of UniProt Q7Z3U7 (Q7Z3U7 whole entry, looked up): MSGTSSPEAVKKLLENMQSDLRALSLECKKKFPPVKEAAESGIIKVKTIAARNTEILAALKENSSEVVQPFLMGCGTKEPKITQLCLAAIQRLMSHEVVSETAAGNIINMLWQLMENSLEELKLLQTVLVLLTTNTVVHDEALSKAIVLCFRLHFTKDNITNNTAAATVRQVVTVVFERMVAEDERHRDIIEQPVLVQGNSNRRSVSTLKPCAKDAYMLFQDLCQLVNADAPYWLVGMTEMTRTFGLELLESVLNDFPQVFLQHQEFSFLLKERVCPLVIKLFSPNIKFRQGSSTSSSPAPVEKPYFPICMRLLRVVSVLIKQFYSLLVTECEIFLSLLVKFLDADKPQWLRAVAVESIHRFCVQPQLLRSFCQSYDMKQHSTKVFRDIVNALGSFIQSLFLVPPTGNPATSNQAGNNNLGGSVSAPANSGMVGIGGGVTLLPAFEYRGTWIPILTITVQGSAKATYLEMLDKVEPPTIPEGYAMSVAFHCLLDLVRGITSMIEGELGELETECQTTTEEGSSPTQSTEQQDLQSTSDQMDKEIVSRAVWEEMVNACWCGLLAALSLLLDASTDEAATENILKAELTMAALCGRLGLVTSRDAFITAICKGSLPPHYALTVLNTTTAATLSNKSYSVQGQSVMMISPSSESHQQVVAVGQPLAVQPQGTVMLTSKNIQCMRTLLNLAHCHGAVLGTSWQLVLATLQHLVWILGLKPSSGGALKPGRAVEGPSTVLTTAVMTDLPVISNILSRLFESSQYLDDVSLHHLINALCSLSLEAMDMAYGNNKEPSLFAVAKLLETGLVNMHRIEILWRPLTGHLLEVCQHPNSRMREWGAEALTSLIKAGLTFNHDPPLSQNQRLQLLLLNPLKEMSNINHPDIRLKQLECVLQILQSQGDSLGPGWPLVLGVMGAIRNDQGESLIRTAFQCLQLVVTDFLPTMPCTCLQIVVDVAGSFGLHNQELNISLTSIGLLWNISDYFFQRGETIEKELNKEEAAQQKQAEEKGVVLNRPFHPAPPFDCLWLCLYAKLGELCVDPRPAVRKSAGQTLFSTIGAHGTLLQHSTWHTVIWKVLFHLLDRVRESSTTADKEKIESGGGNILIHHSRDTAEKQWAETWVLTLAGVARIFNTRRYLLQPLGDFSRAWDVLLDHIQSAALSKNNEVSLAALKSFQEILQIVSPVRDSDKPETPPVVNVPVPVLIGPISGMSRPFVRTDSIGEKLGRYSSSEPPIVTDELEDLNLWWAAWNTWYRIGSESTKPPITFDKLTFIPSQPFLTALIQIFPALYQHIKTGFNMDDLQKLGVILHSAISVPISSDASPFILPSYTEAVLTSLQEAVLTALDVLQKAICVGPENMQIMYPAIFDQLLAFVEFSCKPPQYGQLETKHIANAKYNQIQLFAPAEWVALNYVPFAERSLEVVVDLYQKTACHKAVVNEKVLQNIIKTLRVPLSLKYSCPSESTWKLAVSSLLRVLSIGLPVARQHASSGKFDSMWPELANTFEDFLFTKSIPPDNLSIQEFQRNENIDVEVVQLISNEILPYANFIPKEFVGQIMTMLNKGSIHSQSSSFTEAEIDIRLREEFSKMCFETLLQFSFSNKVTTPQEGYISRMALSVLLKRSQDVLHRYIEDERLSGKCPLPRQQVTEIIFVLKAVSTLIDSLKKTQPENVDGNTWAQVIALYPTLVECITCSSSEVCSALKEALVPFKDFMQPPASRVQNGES
# Chain of UniProt Q8TC05 (Q8TC05 whole entry, looked up): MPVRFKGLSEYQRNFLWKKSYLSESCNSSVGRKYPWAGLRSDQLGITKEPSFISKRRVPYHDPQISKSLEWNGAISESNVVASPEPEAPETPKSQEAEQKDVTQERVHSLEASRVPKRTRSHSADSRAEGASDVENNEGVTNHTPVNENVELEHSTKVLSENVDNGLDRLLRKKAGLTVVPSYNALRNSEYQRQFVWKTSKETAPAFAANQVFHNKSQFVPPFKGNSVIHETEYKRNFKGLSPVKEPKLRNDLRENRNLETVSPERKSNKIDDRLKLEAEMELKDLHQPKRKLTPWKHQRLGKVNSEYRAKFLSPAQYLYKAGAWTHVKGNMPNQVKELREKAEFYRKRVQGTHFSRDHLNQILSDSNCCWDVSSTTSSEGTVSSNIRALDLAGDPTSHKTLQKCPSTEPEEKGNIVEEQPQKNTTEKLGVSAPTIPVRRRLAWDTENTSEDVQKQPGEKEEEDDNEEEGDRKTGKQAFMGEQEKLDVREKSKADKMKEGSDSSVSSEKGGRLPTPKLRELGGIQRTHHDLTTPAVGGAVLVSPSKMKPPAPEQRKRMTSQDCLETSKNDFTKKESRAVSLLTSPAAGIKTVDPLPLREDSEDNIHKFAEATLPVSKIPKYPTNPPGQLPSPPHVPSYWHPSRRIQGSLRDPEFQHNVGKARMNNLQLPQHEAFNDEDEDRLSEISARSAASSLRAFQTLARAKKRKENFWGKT
# Chain of UniProt P45984 (P45984 whole entry, looked up): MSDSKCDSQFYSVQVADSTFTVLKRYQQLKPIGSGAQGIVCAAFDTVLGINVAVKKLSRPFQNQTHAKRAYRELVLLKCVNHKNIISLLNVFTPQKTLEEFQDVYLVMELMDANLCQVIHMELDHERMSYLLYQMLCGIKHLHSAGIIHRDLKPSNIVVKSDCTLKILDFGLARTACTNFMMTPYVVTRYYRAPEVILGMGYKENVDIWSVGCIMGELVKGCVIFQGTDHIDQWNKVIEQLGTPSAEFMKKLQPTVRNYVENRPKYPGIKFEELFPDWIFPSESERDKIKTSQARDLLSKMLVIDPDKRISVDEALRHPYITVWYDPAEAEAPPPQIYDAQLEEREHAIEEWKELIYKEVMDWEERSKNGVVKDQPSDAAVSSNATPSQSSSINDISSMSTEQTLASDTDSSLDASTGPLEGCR
# Chain of UniProt P01116 (P01116 whole entry, looked up): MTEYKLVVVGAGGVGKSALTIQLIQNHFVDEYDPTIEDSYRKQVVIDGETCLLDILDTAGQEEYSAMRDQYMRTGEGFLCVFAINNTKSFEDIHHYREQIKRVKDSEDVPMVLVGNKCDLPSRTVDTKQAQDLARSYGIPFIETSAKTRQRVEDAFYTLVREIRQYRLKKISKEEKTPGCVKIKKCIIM
Target,log2 fold change (alvocidib),log2 fold change (Tubastatin A),log2 fold change [1],log2 fold change (defactinib),log2 fold change [2],log2 fold change (encorafenib),log2 fold change [3],log2 fold change (alisertib),log2 fold change [4],log2 fold change (gefitinib),log2 fold change (lapatinib),log2 fold change (pictilisib),log2 fold change (crizotinib),log2 fold change [5],log2 fold change (duvelisib),log2 fold change (gandotinib),log2 fold change (tozasertib),log2 fold change (doramapimod),log2 fold change (bafetinib),log2 fold change [6]
MRPL28 (UniProt Q13084),0.261,-0.074,-0.11,0.039,0.001,0.026,-0.026,0.045,-0.02,0.072,-0.046,0.03,-0.08,0.482 (active),0.043,-0.246,0.059,-0.012,-0.04,-0.228
LIG4 (UniProt P49917),0.02,-0.025,-0.04,0.063,0.005,0.048,0.415 (active),-0.049,-0.096,-0.069,0.028,-0.245,-0.035,-0.064,0.022,-0.07,-0.034,-0.037,-0.167,0.073
MAPK9 (UniProt P45984),0.028,-0.064,0.44 (active),0.056,0.006,0.17,-0.019,-0.021,0.006,0.027,0.001,0.088,-0.021,0.026,0.006,0.035,0.033,0.192,-0.011,-0.15
MAD2L2 (UniProt Q9UI95),-0.026,0.051,0.033,0.06,0.064,-0.069,0.022,0.04,0.135,-0.006,-0.003,0.058,-0.142,-0.008,-0.001,-0.127,0.042,0.022,-0.11,0.073
MECR (UniProt Q9BV79),0.018,0.014,0.01,0.007,0.053,-0.06,0.049,0,0.04,-0.011,-0.028,-0.038,0.007,-0.11,0.007,0.045,0.007,0.02,-0.005,0.013
MDM1 (UniProt Q8TC05),-0.527,0.007,-0.071,-0.126,-0.328,0,-0.12,0.018,-0.031,0.14,-0.004,–,–,-1.42 (active),0.05,0.336,0.083,–,–,0.554 (active)
MAP4K2 (UniProt Q12851),0.111,-0.189,-0.02,0.086,0.055,-0.183,-0.234,–,0.219,–,-0.164,0.126,–,0.145,0.077,0.273,0.054,0.035,-0.126,-0.015
MAP2K1 (UniProt Q02750),0.06,-0.011,0.066,0.013,0.028,-0.07,-0.063,-0.036,0.021,0.029,-0.065,-0.009,0.001,0.204,-0.021,-0.042,0.152,-0.002,-0.027,-0.047
KIF26A (UniProt Q9ULI4),0.022,0.566 (active),-0.149,-0.105,-0.021,-0.052,0.035,0.004,–,0.056,–,0.039,0.013,-0.065,-0.017,0.003,0.086,-0.002,-0.055,0.002
KRAS (UniProt P01116),-0.071,0.059,-0.048,-0.01,-0.005,0.01,0.043,-0.016,-0.042,0.139,0.019,–,0.017,-0.078,0.001,0.044,-0.013,0.006,–,0.145
MRPL35 (UniProt Q9NZE8),0.057,-0.226,0.01,0.014,0.033,–,–,0.01,-0.072,0.009,0.051,0.001,0.01,-0.207,-0.054,0,–,-0.023,-0.02,0.039
MINK1 (UniProt Q8N4C8),-0.049,-0.137,0.055,0.025,0.109,-0.133,0.022,0.051,-0.003,–,-0.084,-0.02,-0.149,0.271,0.026,-0.102,0.014,0.24,-0.158,0.249
MRPL27 (UniProt Q9P0M9),0.082,-0.017,0.016,–,-0.028,-0.047,0.008,-0.019,0,0.022,0.02,0.017,-0.046,0.658 (active),0.02,-0.249,0.029,0.011,0.012,-0.076
MON2 isoform 5 (UniProt Q7Z3U7),0.003,-0.149,0.018,0.023,-0.014,0.034,-0.035,-0.004,0,0.005,-0.034,-0.027,-0.077,-0.042,0.003,-0.031,0.001,-0.011,-0.035,0.12
LBR (UniProt Q14739),0.072,0.025,-0.063,0.04,-0.002,-0.021,0.027,0.071,0.001,-0.094,-0.071,-0.068,0.063,0.159,-0.039,-0.285 (active),-0.003,-0.06,-0.114,-0.096
MPP5 (UniProt Q8N3R9),0.066,-0.08,-0.051,0.034,0.045,0.073,0.114,-0.217,–,-0.139,–,-0.091,-0.028,-0.003,-0.017,0.01,-0.033,0.115,-0.043,0.099
MRPL30 isoform 2 (UniProt Q8TCC3),0.419 (active),0.034,-0.003,–,-0.002,-0.049,-0.034,-0.033,-0.003,-0.013,0.03,-0.029,-0.094,0.746 (active),0.068,-0.373 (active),0.158,0.013,0.043,-0.458 (active)
